Only some compounds are listed: those with a hit (about 4.4% of all), similar ones and a draw of the others.
TIM10 inh = growth inhibitors of TIM10 yeast strain; S. cerevisiae TIM10 strain growth, BacTiter-Glo luminescence, 24 h; inhibition, % at 10 µM; 330,000 tested, 1.4% active;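 active = inhibition of 40% or more at the single tested concentration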;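 also: wild-type TIM10 isogenic control strain grown at permissive 25 °C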
PfHsp90 yeast 2 = growth inhibition of yeast expressing Plasmodium Hsp90 | inhibition, % at 9.4 µM | S. cerevisiae expressing PfHsp90, BacTiter-Glo ATP, 48 h; yeast lacking PDR1 and PDR3 efflux regulators | AID 504621 | 310,000 tested, 0.32% active;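 active = every replicate shows inhibition above about 80%, whatever the replicate mean, limit read from the data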;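 also: 0% = DMSO neutral controls and 100% = 20 µM radicicol positive controls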
tim10-1 inh = tim10-1 yeast growth inhibition; AID 463190; inhibition, % at 20 µM; 330,000 tested, 2.2% active; S. cerevisiae tim10-1 ts strain growth, BacTiter-Glo, 24 h;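 active = inhibition of at least 40%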;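 also: mutant grown at 25 °C; 0% = DMSO wells with yeast and 100% = wells holding no yeast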
tim23-1 inh = growth inhibitors of tim23-1 mutant yeast. S. cerevisiae tim23-1 growth, BacTiter-Glo luminescence, 24 h. inhibition, % at 20 µM. 330,000 tested, 1.3% active. AID 463212;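 active = growth inhibition of the mutant yeast at or above 50%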;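 also: temperature-sensitive mutant grown at 25 °C; plate controls were DMSO-treated mutant yeast for no effect and medium wells lacking yeast for full effect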
Mot1-301 SUMO = blocks SUMOylation pathway, rescuing yeast Mot1-301 growth. S. cerevisiae Mot1-301 growth rescue, ATP luminescence, 38.5C; percent above DMSO median, 100 means doubled. growth rescue, % at 18.8 µM. 320,000 tested, 1% active;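 active = every valid replicate shows activation above 250% relative to neutral control wells; inactive = the rest, any valid replicate at or below 250%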;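 also: OY570 slx delta 5 strain wells were the positive control but not used for scaling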
tim23-1 confirm = tim23-1 yeast growth inhibition, confirmed; shares compounds with tim23-1 inh; S. cerevisiae tim23-1 growth, BacTiter-Glo luminescence, 24 h; inhibition, % at 20 µM; 4,400 tested, 83% active; AID 463218;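 active = inhibition above about 39% in either of two replicate wells at 20 µM, limit read from the data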;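 also: temperature-sensitive tim23-1 mutant grown at 25 °C; 0% = DMSO wells with yeast and 100% = medium wells without yeast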
* marks the source's active call; other numbers are inactive results; / = no result given.

SMILES | TIM10 inh | PfHsp90 yeast 2 | tim10-1 inh | tim23-1 inh | Mot1-301 SUMO | tim23-1 confirm
O=C1C=C(c2ccc3cc[nH]c3c2)C[C@@H](c2ccc3c(c2)OCO3)C1 | 23 | -31 | 21 | 55* | 8 | 47*
Cc1ccc(Sc2ccc(CO)cc2[N+](=O)[O-])cc1 | 30 | -4 | 32 | 53* | 6 | 52*
COc1ccc(/C=C(\C#N)C(=O)OCC(=O)NCc2ccccc2OC)cc1 | -9 | -14 | 2 | 1 | 3 | /
COc1ccc(N2CCN(C(=S)NC(=O)c3cccs3)CC2)c([N+](=O)[O-])c1 | 19 | -44 | 35 | 53* | 1 | 46*
CN(C)c1cccc(C(=O)n2cc(C(=O)c3cc(F)ccc3O)cn2)c1 | 18 | 1 | 35 | 57* | 232 | 68*
CCOc1ccc(Nc2ccc(N)c(S(=O)(=O)O)c2)cc1 | / | -9 | / | / | / | /
Cc1ccc2c(c1)/C(=C/c1ccccc1C)C(=O)N2 | 30 | -32 | 37 | 53* | 87 | 42*
O=C(Nc1ccn(Cc2ccc(Cl)cc2)n1)c1ccc2c(c1)OCO2 | 35 | -12 | 8 | 59* | 18 | 63*
O=C(O)c1ccc(N=Cc2c(O)ccc3oc4c(c23)CCCC4)cc1 | 25 | -20 | 14 | 66* | 7 | 71*
COC(=O)C1CC2(C(=O)OC)CC(C(=O)OC)(CC(C(=O)OC)C2=O)C1=O (stereo unspecified) | / | 16 | / | / | / | /
Cc1nc(SC2CC(=O)N(c3ccccc3)C2=O)nc2c1CCCC2 (stereo unspecified) | 29 | 15 | 27 | 24 | 61 | /
O=C(CNC(=O)C12CC3CC(CC(C3)C1)C2)OCc1ccc(F)cc1Cl | 28 | 18 | 22 | 52* | / | 60*
COc1ccc(C(CNC(=O)c2cccc(NC(=O)c3cccs3)c2)N2CCCC2)cc1 (stereo unspecified) | 0 | -7 | -18 | -5 | 24 | /
O=C(NC(=S)Nc1ccccn1)c1ccccc1 | 15 | 26 | 28 | 50* | -5 | 28
CC(C)CN1Cc2ccccc2Oc2cc(Br)ccc2S1(=O)=O | -3 | -11 | 18 | 51* | / | 24
Fc1ccc(-c2nc3n(n2)Cc2ccccc2-3)cc1 | 4 | 51 | 23 | 16 | -23 | /
S=C(Nc1ccc(Nc2ccccc2)cc1)Nc1ccccn1 | 31 | -22 | 26 | 52* | 23 | 27
Oc1c(Cl)cc(Cl)cc1/C=N/c1nccs1 | 32 | 30 | 23 | 69* | 107 | 54*
CC[C@@]1(c2ccccc2OC)ON(c2ccccc2C(F)(F)F)C1=O | 34 | -10 | 5 | 57* | 41 | 51*
O=C(CSCc1nc2ccccc2[nH]1)Nc1ccc2ccccc2c1 | -12 | 3 | 11 | -8 | -6 | /
COc1ccc(N=Cc2c(O)ccc3ccccc23)cc1 | 19 | 1 | 35 | 57* | 60 | 57*
c1ccc(-c2sc3ccccc3c2-c2ccc(OCCN3CCCC3)cc2)cc1 | -9 | 17 | -1 | 61* | 298* | 42*
COc1ccc(OC)c(CCNC(=O)Cn2cccc2C(=O)c2ccccc2C)c1 | -8 | -2 | -15 | 96* | -24 | 29
Cc1ccc(C(=O)NC(C(=O)OCc2cn3cc(Cl)ccc3n2)C(C)C)cc1 (stereo unspecified) | -2 | 14 | 8 | 32 | -4 | /
CC(C)CN(C(=O)c1ccc2c(c1)OCCO2)c1c(N)n(Cc2ccccc2)c(=O)[nH]c1=O | 17 | / | 28 | 52* | -8 | 55*
SMILES | TIM10 inh | PfHsp90 yeast 2 | tim10-1 inh | tim23-1 inh | Mot1-301 SUMO | tim23-1 confirm
COc1ccc(F)cc1S(=O)(=O)n1nc(C)cc1C | 4 | -8 | 6 | 95* | 234 | 9
O=C(NCc1ccco1)C1CCN(S(=O)(=O)c2cccc([N+](=O)[O-])c2)CC1 | 8 | -14 | -21 | 4 | -11 | /
Cc1cc(NC(=O)c2cncc(Br)c2)ccc1NC(=O)c1cc2ccccc2o1 | -2 | -1 | -4 | -1 | -13 | /
COc1ccc(NC(=O)/C=C/c2cccc(Br)c2)cn1 | 13 | -4 | -56 | 87* | 19 | 24
O=C(c1ccc(-c2ccc([N+](=O)[O-])cc2)o1)N1CCN(S(=O)(=O)c2cccs2)CC1 | 30 | / | 31 | 36 | 10 | /
Cc1cc(C)n(/N=C/c2ccccc2O)c(=O)c1 | -15 | -3 | 11 | 10 | 312 | /
COc1ccc(C)cc1N(C(=O)c1snc(C(N)=O)c1N)C(C(=O)NC1CCCCC1)c1ccc(C)o1 (stereo unspecified) | 2 | -15 | 15 | 28 | / | /
O=C(/C=C/c1ccccc1[N+](=O)[O-])OCC(=O)c1ccccc1 | 12 | 24 | 11 | 16 | 9 | /

Screening data (PubChem)
